Only some compounds are listed: those with a hit (about 7.1% of all), similar ones and a draw of the others.
LASV entry inh – Lassa virus entry inhibition; Lassa virus pseudotyped entry inhibition, cell-based qHTS; hit rate 4.1% among 18,000; Potency, µM (highest dose often 49.2 µM), inactives show at the highest dose activity change, negative = inhibition, usual class: inhibitors
MARV entry inh – inhibitors of Marburg virus binding or entry into cells; Marburg virus pseudotype entry/binding inhibition, cell-based; Potency, µM (top dose mostly 49.2 µM), inactives show at the top dose activity change, negative = inhibition, usual class: inhibitors; hit rate 6.5% among 18,000
An asterisk follows results filed as active; ? = inconclusive; / = not tested or not shown; ! = repeats disagree; [ ] = dose if it differs, or a comment. The call rests on the fitted dose curve; tested in HEK293 cells. On the % scale 0 is the no-effect control and ±100 the full control effect; potency means the concentration at half of the fitted maximal effect.

SMILES	LASV entry inh	MARV entry inh
COc1ccccc1C1CN(Cc2c(O)cccc2OC)Cc2ccccc2O1 (centres undefined)	-15%	2%
COc1ccc2c(c1)c(CC(=O)OCC(=O)O)c(C)n2C(=O)c1ccc(Cl)cc1	-3%	22%
C=CCN1c2ccccc2[C@]23CCC(=O)N(CCc4ccccn4)C2=NC(C(=O)OC)=C(C(=O)OC)[C@H]13	14%[8.59 µM]	4%[8.59 µM]
CC(=O)c1ccc(F)c(-c2cc(C)cc3c2OC(CNC(=O)C(C)n2nc(C)cc2C)C3)c1 (centres undefined)	-26%	-4%
CC1(C)C(=O)C=C[C@@]2(C)C1C=C[C@@]1(C)C2CC[C@@]2(C)C(c3ccoc3)OC(=O)C3OC312 (some centres undefined)	?	7.9µM*
COc1ccc2c(c1)C(=O)[C@H](OC(=O)NS(=O)(=O)c1ccc(F)cc1)[C@@H](c1ccc(OC)c(Br)c1)O2	-16%	-6%
CCN(CC)CCOC(=O)c1ccc(N)cc1	6%	-12%
CSc1ccc2c(c1)N(CC[C@H]1CCCCN1C)c1ccccc1S2	?	7.9µM*
CC(=O)O[C@@H]1C[C@@]2(C)C(c3ccoc3)C[C@H]3O[C@]32[C@]2(C)C(=O)C(O)=C3C(C)(C)C(=O)C=C[C@]3(C)C12 (some centres undefined)	8.9µM*	8.9µM*
c1ccc(N2CCN(CCCOc3ccc4c(c3)OCO4)CC2)cc1	-2%	2%
CCc1cc2c(nc1CC)CCN(CCC(C)=NO[C@@H](C)CN1CCCc3nc(C)c(C)cc31)C2	-10%[8.59 µM]	-24%[8.59 µM]
O=C1NC(=O)c2c1c1c3ccccc3n3c1c1c2c2ccccc2n1C1CCC3O1	?	1.1µM*
Cc1cn([C@@H]2C[C@H](N=[N+]=N)[C@H](CO)O2)c(=O)[nH]c1=O	-2%[17.8 µM]	-1%[17.8 µM]
CCOC(=O)C1=C(C)NC(C)=C(C(=O)OC)C1c1cccc(Cl)c1Cl (centres undefined)	-6%	-3%
CC(=O)OC1C[C@@]2(C)C(c3ccoc3)C[C@H]3O[C@@]32[C@@]2(C)C(=O)C(O)=C3C(C)(C)C(=O)C=C[C@]3(C)C12 (some centres undefined)	?	2.5µM*
C=C(C)C(=O)C=CC=Cc1ccccc1	/	-87%[8.59 µM]
CC(C)OC(=O)Nc1ccc2nc(-c3cscn3)[nH]c2c1	28µM*	-1%
CCc1cc(C(=O)NCCN2Cc3ccccc3OC(c3ccsc3)C2)n(C)n1 (centres undefined)	3%	-12%
N[C@H](Cc1ccc(O)cc1)C(=O)O	6%	9%
CCOC(=O)CN1C(=O)[C@@]2(CC(C)=CC[C@@H](COc3ccccc3)O2)c2ccccc21	/	-20%[8.59 µM]
CO[C@@H]1c2ccccc2[C@H]2C(C(=O)O)c3c(n(C)c4ccccc34)[C@H]2[C@H]1C (some centres undefined)	-22%[8.59 µM]	29%[8.59 µM]
CC(C)C[C@@H](NC(=O)[C@@H](O)[C@H](N)Cc1ccccc1)C(=O)O	6%	18%
CCN(CC)CCOC(=O)C1(c2ccc([N+](=O)[O-])cc2)CCCC1	2%	?
CCC1/C=C/C=CCC(C)C(O)[C@@](C)(O)C(=O)C(C)C(O)C(C)C(=O)C(C)C(O)C(C)C=CC(=O)O[C@H]2C(C)C(CC1)O[C@]1(CCC(C)C(CC(C)O)O1)C2C (some centres undefined)	?	0.079µM*
COc1ccc2c3c1O[C@H]1[C@@H](O)C=C[C@H]4[C@@H](C2)NCC[C@@]341	-6%[107 µM]	17%[107 µM]
SMILES	LASV entry inh	MARV entry inh
COC(=O)C1=CO[C@@H](C)[C@@H]2CN3CCc4c([nH]c5cc(OC)ccc45)[C@@H]3C[C@H]12	1%	-12%
O=S(=O)(O)c1cc(N=C=S)ccc1/C=C/c1ccc(N=C=S)cc1S(=O)(=O)O	34%	-3%
CC(C(O)c1ccccc1)N(C)CCOC(c1ccccc1)c1ccccc1 (centres undefined)	14µM*	8.9µM*
C[C@]12CC[C@@H]3c4ccc(O)cc4C[C@@H](CCCCCCCCCS(=O)CCCC(F)(F)C(F)(F)F)[C@H]3[C@@H]1CC[C@@H]2O (some centres undefined)	6.3µM*	-14%
CCOc1ccc(/C=C/C(=O)c2cccs2)cc1	14%	6%
O=C(N/N=C\c1ccccc1O)c1ccccc1O	7.9µM*	7.1µM*
O=C(c1cccs1)N1C[C@@H](n2cc(C3CC3)nn2)[C@@H](O)C[C@@H]1c1ccc(Cl)cc1	-19%	-11%
CC[C@H]1C[C@@H]2C[C@H]3c4[nH]c5ccc(OC)cc5c4CCN(C2)[C@@H]13	-11%	28µM*
O=C(O)c1cc(C(=O)O)c(C(=O)N(Cc2cccc(Oc3ccccc3)c2)[C@H]2CCCc3ccccc32)cc1C(=O)O	-6%	7%
Cc1ncc2c(c1CNC(=O)c1ccccc1F)CCN(C(=O)c1[nH]c3ccc(Cl)cc3c1C)C2	10µM*	?
CC1=CC[C@@H](COc2ccccc2)O[C@@]2(C1)C(=O)N(Cc1ccc(F)cc1)c1cccc(Br)c12	19%[8.59 µM]	-10%[8.59 µM]
COc1cc(OC)c(OC)cc1CN1CCOc2ccc(CN3C[C@@H](C)O[C@@H](C)C3)cc2C1	-2%	-22%
[S]=[Sb](=[S])[S][Sb](=[S])=[S]	0%	14%
CC1(C)CN(CCc2ccccc2)C(=O)[C@@H]1CC(=O)Nc1ccccc1	20%	4%
COc1cc2c(cc1OC)[C@@H]1O[C@](c3ccsc3)(C2)OC2=C1C(=O)CC(C)(C)C2	-11%[8.59 µM]	-12%[8.59 µM]
COc1cccc(-c2cc(=O)c3cc(NC(=O)c4ccc(Cl)cc4)ccc3[nH]2)c1	1%	?
COC(=O)CCC(=O)OC1(C)C(=O)C=C2C=C(CCCNC(=O)OC(C)(C)C)OC=C2C1=O (centres undefined)	-7%	-23%
Cc1cc(O)c(C=O)c(O)c1C(=O)O	0%	-2%
Cc1cccc(CNc2ncnc3ccc(-c4ccc5c(c4)OCO5)cc23)c1	-14%	2%
CC(C)[C@@H](CC(=O)N[C@@H]1CCCC[C@H]1C(=O)N[C@H](CC(=O)N[C@@H](CCC(=O)O)CC(=O)O)Cc1ccccc1)NC(=O)C[C@H](Cc1ccccc1)NC(=O)[C@@H]1CCCC[C@H]1N	-6%	0%
C[C@H]1C[C@@H](C)C(=O)[C@@H]([C@H](O)CC2CC(=O)NC(=O)C2)C1	3.5µM*	1.1µM*
Oc1ccc(Cl)cc1	-4%	-16%
C[C@@H]1C[C@H](C)C[C@H](C)[C@@H](O)CC(=O)O[C@H]([C@H]2CCC[C@H]2C(=O)O)C/C=C/C=C(/C#N)[C@H](O)[C@@H](C)C1	?	10µM*
CC[C@H](C)[C@H](NC(=O)[C@H](CO)NC(=O)[C@H](CC(C)C)NC(=O)[C@@H]1CCCN1C(=O)[C@@H]1CCCN1C(=O)[C@H](CC(=O)O)NC(=O)[C@@H](N)CC(=O)O)C(=O)N[C@@H](CC(=O)O)C(=O)N[C@@H](CC(C)C)C(=O)N[C@H](C(=O)N[C@@H](Cc1ccccc1)C(=O)N[C@@H](Cc1cnc[nH]1)C(=O)N[C@@H](CC(C)C)C(=O)N[C@@H](CC(C)C)C(=O)N[C@@H](CCCNC(=N)N)C(=O)N[C@H](C(=O)N[C@@H](CC(C)C)C(=O)N[C@@H](CC(C)C)C(=O)N[C@@H](CCC(=O)O)C(=O)N[C@@H](CC(C)C)C(=O)N[C@@H](C)C(=O)N[C@@H](CCCNC(=N)N)C(=O)N[C@H](C(=O)N[C@@H](CCC(N)=O)C(=O)N[C@@H](CO)C(=O)N[C@@H](CCC(N)=O)C(=O)N[C@@H](CCCNC(=N)N)C(=O)N[C@@H](CCC(=O)O)C(=O)N[C@@H](CCCNC(=N)N)C(=O)N[C@@H](C)C(=O)N[C@@H](CCC(=O)O)C(=O)N[C@@H](CCC(N)=O)C(=O)N[C@@H](CC(N)=O)C(=O)N[C@@H](CCCNC(=N)N)C(=O)N[C@H](C(=O)N[C@H](C(=O)N[C@@H](Cc1ccccc1)C(=O)N[C@@H](CC(=O)O)C(=O)N[C@@H](CO)C(=O)N[C@H](C(N)=O)C(C)C)[C@@H](C)CC)[C@@H](C)CC)[C@@H](C)O)[C@@H](C)O)[C@@H](C)O	1%	7%
CNC(=O)Oc1ccc2c(c1)[C@@]1(C)CCN(C)C1N2C (some centres undefined)	-23%	?
Fc1cccc(COc2ccc(Nc3ncnc4sc(-c5ccco5)cc34)cc2Cl)c1	-15%	?
[O-][n+]1ccccc1SSc1cccc[n+]1[O-]	4µM*	6.3µM*
C[C@@]12C(=O)OC(=O)[C@]1(C)C1CCC2O1	2.2µM*	4.5µM*

Compound activity from PubChem BioAssay.
